About 1,600 (39%) of roughly 4,100 compounds were called active. Not shown: some 25% with an inconclusive outcome. The list shows a part of the results. Values without a mark were called inactive. Calls follow the shape of the dose curve; as a rule, active = well fitted inhibition curve with a large enough effect; inconclusive = small, poorly fitted or top-dose-only effect; inactive = no such curve, though single readings can be large or run the other way.
% is scaled to controls: 0 for no effect and ±100 for the full control effect; potency is read from the fitted curve at half-maximal effect.

This assay is described as follows: qHTS Validation assay for Inhibitors of Plasmodium falciparum Dd2 growth in vitro. Also: nearly all actives have a fitted effect of over 70% in size. The following applies: P. falciparum Dd2 in RBCs, SYBR Green growth, 72 h; series mostly up to 28.7 µM; activity change, negative = inhibition: at the top concentration. An outline of the steps:
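P. falciparum Dd2-infected red blood cells (2.5% hematocrit, 0.3% parasitemia) grown 72 h at 37 °C under 5% O2 with compounds in a titration, 29 uM to 0.5 nM final. Growth read as SYBR Green-1 fluorescence after ~16 h lysis; artesunate 300 nM as positive control.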
Consider `Cc1cccc(Nc2nc(NCc3ccco3)c3ccccc3n2)c1`, for which the Potency was 4.73 µM (active).

As to `COc1ccc(-n2nc(C(=O)NCCc3ccc(OC)c(OC)c3)c3c4ccccc4n(C)c3c2=O)cc1Cl`, the Potency was 2.99 µM (active).

Take `Cc1ccc(-c2nnc(Nc3ccc(OCC(N)=O)cc3)c3ccccc23)cc1S(=O)(=O)NCC1CCCO1` (stereo unspecified): the Potency is 4.73 µM (active).

Take `O=C(Nc1ccsc1C(=O)NC1CCCCC1)c1ccc(F)cc1`: the Potency was 6.68 µM (active).

Regarding `COc1ccc2ncc3c(-c4ccc(C)c(C)c4)nn(CC(=O)NC4CCCCC4)c3c2c1`, the “activity change, negative = inhibition” value was 31%.

As for `COc1cc(C#Cc2c(-c3cncn3C)n(C)c3ccc(-c4ccc(OC)c(OC)c4)cc23)cc(OC)c1`, the Potency was 4.73 µM (active).

In the case of `CCCCC(=O)NC(c1ccc(C(C)C)cc1)c1ccc2cccnc2c1O` (stereo unspecified), the Potency was 7.5 µM (active).

Regarding `COc1ccc(C(=O)N2CCC3(CC2)CC(C(C)C)=NO3)cc1`, the “activity change, negative = inhibition” value was 31.2% [at 43.1 µM].

For the compound `COc1cc(NC(=O)Cn2c(N(C)Cc3ccccc3)nc(C)cc2=O)cc(OC)c1`, the “activity change, negative = inhibition” value is -19.9%.

As for `Cc1cn2nc(C(=O)Nc3ccc4c(c3)OCCO4)cc2c(N(C)Cc2ccccc2)n1`, the “activity change, negative = inhibition” value was -6.41%.

Take `Oc1ccc(Cl)cc1CNCc1ccc(C(F)(F)F)cc1`: the Potency was 4.22 µM (active).

On to `COc1ccc(CN2C(=O)C(NC(=O)c3ccccc3C)(C(F)(F)F)N=C2c2ccccc2)cc1` (stereo unspecified), for which the “activity change, negative = inhibition” value is 14.3%.

Consider `CCN(CC)c1cc(C)c2cc(NC(=O)/C=C/c3cc(OC)c(OC)c(OC)c3)ccc2n1`, for which the Potency was 4.73 µM (active).

Turning to `CC(C)(C)c1ccc(C(=O)N2CCN(C(=O)c3nnn4c3COC(c3ccccc3)C4)CC2)cc1` (stereo unspecified), the Potency was 10.6 µM (active).

As to `CCCN1CCN(CCCNC(=O)c2ccc3c(c2)sc2nc(-c4ccc(OCC)cc4)cn23)CC1`, the Potency is 4.22 µM (active).

As to `OCCNc1nc(Nc2ccc(Br)cc2)nc2ccccc12`, the Potency is 2.66 µM (active).

For the compound `COc1ccccc1Nc1c2c(nc3ccc(NC(=O)/C=C/c4cccc(OC)c4OC)cc13)CCCC2`, the Potency is 5.96 µM (active).

For `CCOc1ccc(N2C(N)=NC(N)=NC2(C)C)cc1`, the “activity change, negative = inhibition” value was 47.6%.

Turning to `CCCCn1c(N)c(N(CC(C)C)C(=O)c2cc(-c3ccc(OC)c(OC)c3)nc3ccccc23)c(=O)[nH]c1=O`, the Potency was 11.9 µM (active).

As for `CCN1CCC(OCCCNC(=O)C2(CCO)CC23CCOCC3)CC1` (stereo unspecified), the “activity change, negative = inhibition” value was 10.7%.

`COc1ccc(/C=N/Nc2nc(Nc3ccccc3)nc(N3CCCC3)n2)cc1[N+](=O)[O-]`: the Potency is 6.68 µM (active).

For the compound `Cc1cc(=O)n(C(C)C(=O)NCc2ccccc2Cl)c2c1c(C)nn2-c1ccccc1` (stereo unspecified), the “activity change, negative = inhibition” value is 27.8%.

Regarding `CCN(CC)C(=O)Cn1c(=O)n(-c2ccc(Cl)cc2)c(=O)c2c3c(sc21)CCCCC3`, the “activity change, negative = inhibition” value is 18.7%.

Turning to `COc1ccccc1-c1ccc(CN2CCCC(c3nc4ccc(F)cc4c(=O)[nH]3)C2)cc1` (stereo unspecified), the Potency is 8.41 µM (active).

With `CCCC(O)(c1ccc(Cl)cc1)C(CN1CCOCC1)c1ccc(Cl)cc1` (stereo unspecified), the Potency was 4.73 µM (active).

`O=C(Cc1ccccc1)N1CCCC2(CC(c3cccc(C(F)(F)F)c3)=NO2)C1` (stereo unspecified): the “activity change, negative = inhibition” value is -13.8%.

Source of the values: PubChem BioAssay AID1347416 (National Center for Advancing Translational Sciences (NCATS), 2020).
